The record followed here is ChEMBL document CHEMBL1961873, “Compounds: GSK PKIS; Assays: Nanosyn kinase panel” (2012).

Assay [1] deals with T1, Muscle, skeletal receptor tyrosine-protein kinase (Homo sapiens) (UniProt O15146).
T1 sequence (whole entry): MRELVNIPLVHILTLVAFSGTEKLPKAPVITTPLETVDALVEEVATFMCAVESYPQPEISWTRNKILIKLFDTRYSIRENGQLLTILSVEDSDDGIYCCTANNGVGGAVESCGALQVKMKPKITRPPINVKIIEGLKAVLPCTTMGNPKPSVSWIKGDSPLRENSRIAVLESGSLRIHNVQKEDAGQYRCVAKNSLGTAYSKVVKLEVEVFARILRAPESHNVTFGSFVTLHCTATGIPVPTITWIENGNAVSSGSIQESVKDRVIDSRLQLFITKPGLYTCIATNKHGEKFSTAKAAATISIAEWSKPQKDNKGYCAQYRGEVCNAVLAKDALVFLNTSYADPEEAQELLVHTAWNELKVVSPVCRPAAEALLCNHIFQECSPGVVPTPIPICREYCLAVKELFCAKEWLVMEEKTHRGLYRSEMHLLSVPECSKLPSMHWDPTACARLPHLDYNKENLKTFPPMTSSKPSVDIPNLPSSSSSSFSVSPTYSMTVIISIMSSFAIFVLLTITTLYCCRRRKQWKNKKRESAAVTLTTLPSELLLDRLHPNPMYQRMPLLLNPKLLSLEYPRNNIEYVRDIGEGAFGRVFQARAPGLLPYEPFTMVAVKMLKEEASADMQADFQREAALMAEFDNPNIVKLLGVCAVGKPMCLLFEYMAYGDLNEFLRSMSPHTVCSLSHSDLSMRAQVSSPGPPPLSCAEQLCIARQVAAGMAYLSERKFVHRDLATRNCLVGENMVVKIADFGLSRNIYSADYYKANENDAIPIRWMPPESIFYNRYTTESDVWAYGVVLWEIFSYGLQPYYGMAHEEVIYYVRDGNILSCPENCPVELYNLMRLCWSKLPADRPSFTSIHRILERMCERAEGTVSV
As to conditions: at 1 µM.

For assay [2], the target named is Platelet-derived growth factor receptor alpha (Homo sapiens) (UniProt P16234). As to conditions: at 0.1 µM.
For assay [3] the target is unchanged. The following applies: at 1 µM.
Assay [4] has as its system Platelet-derived growth factor receptor alpha (Homo sapiens), P16234 [D842V]. As to conditions: at 0.1 µM.
Assay [5] shares this test system. As to conditions: at 1 µM.
For assay [6], the system named is Platelet-derived growth factor receptor alpha (Homo sapiens), P16234 [T674I]. As to conditions: at 0.1 µM.
Assay [7] shares this test system. As to conditions: at 1 µM.
In assay [8] the test system is Platelet-derived growth factor receptor alpha (Homo sapiens), P16234 [V561D]. As to conditions: at 0.1 µM.
Assay [9] has the same test system. As to conditions: at 1 µM.
Assay [10] addresses Platelet-derived growth factor receptor beta (Homo sapiens) (UniProt P09619). As to conditions: at 0.1 µM.
Assay [11] shares this target. As to conditions: at 1 µM.
In assay [12] the target is Tyrosine-protein kinase FRK (Homo sapiens) (UniProt P42685). As to conditions: at 0.1 µM.
Assay [13] has the same target. As to conditions: at 1 µM.
Assay [14] deals with Protein-tyrosine kinase 2-beta (Homo sapiens) (UniProt Q14289). As to conditions: at 0.1 µM.
Assay [15] has the same target. The following applies: at 1 µM.
In assay [16] the target is Proto-oncogene tyrosine-protein kinase receptor Ret (Homo sapiens) (UniProt P07949). The following applies: at 0.1 µM.
Assay [17] shares this target. The following applies: at 1 µM.
Assay [18] has as its system Proto-oncogene tyrosine-protein kinase receptor Ret (Homo sapiens), P07949 [V804L]. The following applies: at 0.1 µM.
Assay [19] has the same test system. The following applies: at 1 µM.
For assay [20], the system named is Proto-oncogene tyrosine-protein kinase receptor Ret (Homo sapiens), P07949 [Y791F]. As to conditions: at 0.1 µM.

Values joined by “and” are separate entries in the source; they are usually repeats but may differ in a detail not shown here. Identical values can stand only once.

Sequence of Platelet-derived growth factor receptor beta (Homo sapiens) (P09619 whole entry): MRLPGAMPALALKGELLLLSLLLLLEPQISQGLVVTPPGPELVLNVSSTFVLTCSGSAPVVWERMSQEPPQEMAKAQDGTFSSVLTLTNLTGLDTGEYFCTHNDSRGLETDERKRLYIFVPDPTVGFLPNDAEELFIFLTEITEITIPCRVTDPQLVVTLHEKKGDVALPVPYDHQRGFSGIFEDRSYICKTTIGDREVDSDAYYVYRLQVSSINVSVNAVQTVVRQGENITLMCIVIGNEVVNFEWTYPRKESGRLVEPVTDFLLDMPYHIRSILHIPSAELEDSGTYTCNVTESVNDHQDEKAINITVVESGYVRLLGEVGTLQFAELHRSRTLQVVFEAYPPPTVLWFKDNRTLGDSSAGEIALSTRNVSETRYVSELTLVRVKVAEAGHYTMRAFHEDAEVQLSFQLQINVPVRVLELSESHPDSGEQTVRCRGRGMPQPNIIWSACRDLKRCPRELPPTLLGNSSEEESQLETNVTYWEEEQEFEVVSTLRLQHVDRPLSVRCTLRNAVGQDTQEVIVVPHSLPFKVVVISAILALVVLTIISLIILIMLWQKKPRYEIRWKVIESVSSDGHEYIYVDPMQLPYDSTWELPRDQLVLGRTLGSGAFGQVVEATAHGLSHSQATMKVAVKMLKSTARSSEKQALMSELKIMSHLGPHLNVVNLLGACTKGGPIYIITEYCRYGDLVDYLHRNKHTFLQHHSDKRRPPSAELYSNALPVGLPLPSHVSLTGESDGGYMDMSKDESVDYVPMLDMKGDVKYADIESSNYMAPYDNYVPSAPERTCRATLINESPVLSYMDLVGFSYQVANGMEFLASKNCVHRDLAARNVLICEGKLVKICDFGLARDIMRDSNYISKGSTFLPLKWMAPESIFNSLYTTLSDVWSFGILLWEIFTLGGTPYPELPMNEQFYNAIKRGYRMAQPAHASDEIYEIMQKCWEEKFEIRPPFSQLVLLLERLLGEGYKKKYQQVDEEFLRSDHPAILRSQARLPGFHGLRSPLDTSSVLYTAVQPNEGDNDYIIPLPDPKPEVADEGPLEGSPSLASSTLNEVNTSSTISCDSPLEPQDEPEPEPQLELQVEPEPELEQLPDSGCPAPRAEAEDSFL
Sequence of Proto-oncogene tyrosine-protein kinase receptor Ret (Homo sapiens), P07949 [Y791F] (P07949 whole entry Y791F): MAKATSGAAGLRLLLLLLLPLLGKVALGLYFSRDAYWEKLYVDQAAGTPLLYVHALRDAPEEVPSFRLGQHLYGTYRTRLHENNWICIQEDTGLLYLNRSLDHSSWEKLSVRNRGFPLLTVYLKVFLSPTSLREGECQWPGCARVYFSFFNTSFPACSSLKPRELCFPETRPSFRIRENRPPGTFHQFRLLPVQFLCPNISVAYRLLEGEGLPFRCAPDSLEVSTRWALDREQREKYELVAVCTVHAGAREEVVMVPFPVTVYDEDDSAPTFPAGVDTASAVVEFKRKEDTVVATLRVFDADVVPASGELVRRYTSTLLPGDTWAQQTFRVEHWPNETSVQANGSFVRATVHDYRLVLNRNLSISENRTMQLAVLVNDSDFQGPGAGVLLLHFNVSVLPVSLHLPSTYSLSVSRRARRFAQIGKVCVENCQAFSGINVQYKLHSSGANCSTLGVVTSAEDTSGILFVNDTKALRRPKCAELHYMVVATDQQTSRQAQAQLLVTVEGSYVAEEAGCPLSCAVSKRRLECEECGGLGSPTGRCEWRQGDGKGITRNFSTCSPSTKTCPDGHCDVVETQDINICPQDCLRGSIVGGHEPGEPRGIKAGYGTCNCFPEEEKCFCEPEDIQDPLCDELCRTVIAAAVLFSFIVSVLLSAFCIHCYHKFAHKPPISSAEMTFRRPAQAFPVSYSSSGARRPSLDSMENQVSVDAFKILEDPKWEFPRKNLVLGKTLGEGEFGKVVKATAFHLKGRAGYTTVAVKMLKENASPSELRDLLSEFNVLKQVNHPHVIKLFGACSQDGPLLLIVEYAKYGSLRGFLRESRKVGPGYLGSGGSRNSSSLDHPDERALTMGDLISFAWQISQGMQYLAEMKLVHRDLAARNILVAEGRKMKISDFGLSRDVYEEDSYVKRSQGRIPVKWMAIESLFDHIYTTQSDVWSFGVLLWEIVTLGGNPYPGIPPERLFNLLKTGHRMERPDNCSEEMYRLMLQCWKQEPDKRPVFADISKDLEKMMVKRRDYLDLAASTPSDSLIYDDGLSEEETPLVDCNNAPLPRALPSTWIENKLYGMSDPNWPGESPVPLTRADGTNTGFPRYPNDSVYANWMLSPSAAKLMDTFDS
Sequence of Platelet-derived growth factor receptor alpha (Homo sapiens), P16234 [V561D] (P16234 whole entry V561D): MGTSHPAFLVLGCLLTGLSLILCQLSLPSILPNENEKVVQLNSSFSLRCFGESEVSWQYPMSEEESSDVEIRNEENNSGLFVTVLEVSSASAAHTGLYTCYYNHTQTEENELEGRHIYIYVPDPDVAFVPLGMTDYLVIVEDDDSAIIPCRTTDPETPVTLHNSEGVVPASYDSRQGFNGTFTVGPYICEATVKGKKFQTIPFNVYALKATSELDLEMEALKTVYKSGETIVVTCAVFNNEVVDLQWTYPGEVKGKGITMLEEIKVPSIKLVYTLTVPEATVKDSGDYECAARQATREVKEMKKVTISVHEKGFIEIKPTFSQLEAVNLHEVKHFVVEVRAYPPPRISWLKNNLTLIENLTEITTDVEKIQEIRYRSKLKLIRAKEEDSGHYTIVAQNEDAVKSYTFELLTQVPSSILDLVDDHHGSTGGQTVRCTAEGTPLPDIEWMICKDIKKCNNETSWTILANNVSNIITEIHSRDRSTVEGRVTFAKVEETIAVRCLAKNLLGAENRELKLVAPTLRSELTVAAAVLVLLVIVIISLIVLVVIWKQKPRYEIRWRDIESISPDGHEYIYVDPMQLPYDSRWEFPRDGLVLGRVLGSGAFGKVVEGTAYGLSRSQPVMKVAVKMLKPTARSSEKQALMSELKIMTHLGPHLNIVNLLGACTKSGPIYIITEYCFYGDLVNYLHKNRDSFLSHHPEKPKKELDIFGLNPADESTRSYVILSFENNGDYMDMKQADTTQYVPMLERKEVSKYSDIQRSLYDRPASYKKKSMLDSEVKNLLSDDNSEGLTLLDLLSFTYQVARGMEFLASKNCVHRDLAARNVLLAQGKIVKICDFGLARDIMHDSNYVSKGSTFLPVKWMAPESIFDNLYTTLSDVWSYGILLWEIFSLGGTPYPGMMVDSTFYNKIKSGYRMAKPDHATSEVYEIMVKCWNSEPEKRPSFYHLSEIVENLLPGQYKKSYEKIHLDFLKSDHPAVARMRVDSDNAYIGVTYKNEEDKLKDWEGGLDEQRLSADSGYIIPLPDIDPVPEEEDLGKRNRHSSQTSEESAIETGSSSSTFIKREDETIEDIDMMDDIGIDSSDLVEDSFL
Sequence of Proto-oncogene tyrosine-protein kinase receptor Ret (Homo sapiens) (P07949 whole entry): as the sequence (P07949 whole entry Y791F) above, with F791Y counted along it
Sequence of Tyrosine-protein kinase FRK (Homo sapiens) (P42685 whole entry): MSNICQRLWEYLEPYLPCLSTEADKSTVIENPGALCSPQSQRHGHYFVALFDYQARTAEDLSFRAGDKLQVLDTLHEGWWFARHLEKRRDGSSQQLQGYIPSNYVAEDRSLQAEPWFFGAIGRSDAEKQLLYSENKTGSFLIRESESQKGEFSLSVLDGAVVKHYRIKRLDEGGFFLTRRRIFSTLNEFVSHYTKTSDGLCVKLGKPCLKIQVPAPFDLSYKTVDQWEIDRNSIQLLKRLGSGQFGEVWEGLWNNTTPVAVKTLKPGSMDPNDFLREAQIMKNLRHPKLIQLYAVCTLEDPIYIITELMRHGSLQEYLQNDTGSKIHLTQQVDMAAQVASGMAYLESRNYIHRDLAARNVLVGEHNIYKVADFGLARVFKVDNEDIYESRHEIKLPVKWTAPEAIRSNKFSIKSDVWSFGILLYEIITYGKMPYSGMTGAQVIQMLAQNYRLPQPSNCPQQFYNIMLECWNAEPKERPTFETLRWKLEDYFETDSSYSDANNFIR

As usually defined, the inhibition is the relative decrease from the control value, in per cent. In the case of `O=C(O[C@H]1CN[C@H](C#Cc2cc3ncnc(Nc4ccc5c(ccn5Cc5cc(F)ccc5F)c4)c3s2)C1)N1CCOCC1`, the inhibition turned out to be 4.92% in assay [1]; 6.05% in [2]; 12.3% in assay [3]; 2.95% in assay [4]; 3.49% in assay [5]; 5.88% in [6]. Further, the inhibition was 6.54% in assay [7]; 7.32% in assay [8]; 5.97% in assay [9]; 2.48% in assay [10]; 7.68% in assay [11]; 3.08% in assay [12]. Further, the inhibition in [13] was found to be 2.35%; in assay [14] it was 13.2%; in [15], 5.45%; in [16] it was 2.76%; in [17], 4.91%; in assay [18], 2.75%. Moreover, the inhibition came out at 4.26% in assay [19] and 1.9% in [20].

With `CN(c1ccc(NC(=O)NCCN2CCOCC2)cc1)c1ccnc(Nc2ccc(CS(C)(=O)=O)cc2)n1`, the inhibition was 8.61% in assay [1]; 51.8% in [2]; 84.4% in [3]; 2.7% in assay [4]; 28.6% in assay [5]; 63.9% in [6]. In addition, the inhibition in [7] is 95%; in assay [8] it was 61.6%; in [9], 90.1%; in assay [10], 33.7%; in assay [11] it was 77.1%; in assay [12] it was 1.69%. Also, the inhibition is 0.89% in assay [13]; 11.2% in [14]; 57.8% in [15]; 16.5% in assay [16]; 58.5% in [17]; 13.2% in assay [18]. The inhibition in assay [19] amounted to 48.9%; in assay [20] it was 29.1%.

As to `CN1CCC(C(=O)Nc2n[nH]c3nc(-c4ccc(O)cc4)c(Br)cc23)CC1`, the inhibition is 9.34% and 7.11% in assay [1]; 5.64% and 6.91% in assay [2]; 27.9% and 21.1% in assay [3]; 2.54% and 0.22% in [4]; 16.3% and 9.77% in assay [5]; 5.57% and 1.83% in assay [6]. Further, the inhibition in [7] is 9.37% and 7.73%; in [8], 5.98% and 2.37%; in [9] it was 19.9% and 16.1%; in assay [10], 7.32% and 7.22%; in assay [11], 22.6% and 17.3%; in assay [12], 1.77% and -0.83%. Further, the inhibition in assay [13] was 2.31% and 3.98%; in assay [14] it was 10.8% and -4.15%; in [15], 12.9% and 6.02%; in assay [16] it was 7.08% and 5.43%; in assay [17], 9.97% and 0.25%; in [18] it was 4.68% and 1.68%. The inhibition in [20] was 4.94% and 4.6%.

Regarding `CN1CCN(Cc2ccc(-c3cc4ncnc(Nc5ccc(OCc6cccc(F)c6)c(Cl)c5)c4s3)o2)CC1`, the inhibition in [1] was 1.12% and 8.01%; in assay [2] it was 6.77% and 7.26%; in [3], 16.9% and 23.4%; in assay [4], 3.07% and 3.74%; in assay [5] it was 6.44% and 9.07%; in assay [6], 4.32% and 7.13%. Also, the inhibition was 13.9% and 20% in assay [7]; 5.61% and 3.37% in [8]; 13.1% and 11.5% in [9]; 2.48% and 3.36% in [10]; 6.41% and 13% in assay [11]; 2.16% and 3.11% in [12]. For the same compound, the inhibition in assay [13] is 3.13% and 4.91%; in assay [14] it was 8.63% and 10.6%; in [15] it was 8.03% and 19.6%; in assay [16] it was 6.83% and 5.69%; in assay [17], 13.4% and 14.8%; in [18], 3.67% and 4.61%. For the same compound, the inhibition in assay [19] was 5.81% and 10.9%; in assay [20] it was 4.88% and 3.59%.

Take `COc1c(C(N)=O)cc(-c2ccc(Cl)cc2)cc1-c1ccc(S(N)(=O)=O)cc1`: the inhibition in assay [1] was 7.45%; in assay [2], 3.49%; in [3], 9.97%; in [4], 2.3%; in assay [5], 2.99%; in assay [6], 2.39%. In addition, the inhibition was 4.51% in [7]; 3.68% in assay [8]; 5.56% in assay [9]; 2.5% in [10]; 1.5% in [11]; 2.55% in [12]. Also, the inhibition in assay [13] came to 3.5%; in assay [14] it was 5.92%; in assay [15] it was 12.1%; in assay [16], 2.82%; in assay [17], 4.87%; in assay [18], 6.61%. Besides, the inhibition in assay [19] was 9.45%; in assay [20], 6.18%.

Regarding `COc1cc(Nc2ncc(-c3ccccc3)o2)cc(OC)c1`, the inhibition in assay [1] was found to be 4.72%; in assay [2], 17.5%; in [3], 54.3%; in assay [4], 4.08%; in assay [5] it was 12.3%; in assay [6], 19.5%. Also, the inhibition amounted to 76.4% in assay [7]; 38.5% in [8]; 64.3% in assay [9]; 20.5% in assay [10]; 62.9% in [11]; 0.8% in assay [12]. Moreover, the inhibition in [13] is 4.62%; in assay [14], 6.76%; in [15], 9.54%; in assay [16] it was 7.16%; in [17] it was 8.97%; in [18], 4.73%. In addition, the results for the inhibition in assay [19] and in assay [20] were 11.9% and 8.14%, respectively.

With `CCCNc1cccc(-n2ncc3c(N/N=C/c4ccncc4)ncnc32)c1`, the inhibition in assay [1] worked out at 49.9%; in [2], 29.4%; in assay [3], 78.4%; in assay [4], 16.3%; in assay [5], 71%; in assay [6], 11.7%. The inhibition in [7] was determined as 38.2%; in assay [8], 15.3%; in assay [9], 68.4%; in assay [10] it was 27.1%; in assay [11], 78.8%; in [12] it was 0.57%. Moreover, the inhibition in assay [13] was 3.14%; in [14], 2.47%; in [15], 12.2%; in assay [16], 15%; in assay [17] it was 54.7%; in [18] it was 7.89%. Besides, the figures for the inhibition in assay [19] and in assay [20] were 40.7% and 16.4%, respectively.

With `COc1ccc(Nc2ncc(-c3ccccc3)o2)cc1OC`, the inhibition in assay [1] was determined as 19.2%; in assay [2], 25.9%; in assay [3], 68.6%; in assay [4], 5.83%; in [5], 28.4%; in [6], 42.2%. The inhibition in assay [7] was 94.4%; in assay [8], 48.8%; in [9] it was 77%; in assay [10], 25.5%; in assay [11] it was 68%; in assay [12], -0.09%. The inhibition is 4.33% in assay [13]; -5.6% in [14]; 1.04% in assay [15]; 6.8% in [16]; 23.1% in assay [17]; 4.53% in assay [18]. Besides, the values for the inhibition in assay [19] and in assay [20] were 17.1% and 6.85%, respectively.

For `CNC(=O)c1cncc(/C=C/c2ccccc2C)c1`, the inhibition stood at 3.97% in assay [1]; 11.8% in [2]; 17.8% in assay [3]; 3.85% in assay [4]; 5.79% in [5]; 4.91% in assay [6]. Besides, the inhibition was 5.69% in assay [7]; 4.75% in [8]; 17% in [9]; 6.6% in [10]; 20.1% in assay [11]; 1.01% in assay [12]. Also, the inhibition was found to be 1.8% in [13]; 5.28% in [14]; 5.23% in assay [15]; 3.93% in assay [16]; 6.36% in [17]; 5.6% in [18]. The inhibition came out at 11.8% in assay [19] and 2.57% in assay [20].
